PubChem BioAssay AID2018 (Sanford-Burnham Center for Chemical Genomics, 2009)
Among all 1,200 compounds or so, about 600 (50%) were called active. So high a share suggests a set chosen from earlier hits. The list shows a part of the results. Entries with a potency or affinity are not part of this list. A number with no mark means an inactive call. No stated cut-off is given here; in the data, active means inhibition above about 42%; inactive means the rest.

The compounds below were run against SUMO-conjugating enzyme UBC9 (Homo sapiens) (UniProt P63279) (assay: blockers of UBC9-mediated SUMO conjugation – biochemical, AlphaScreen, SUMOylation inhibitor project, confirmation (AID 2018)). Settings: AlphaScreen in vitro SUMOylation assay; at 35 µM; hits give high values.
Chain of SUMO-conjugating enzyme UBC9 (Homo sapiens) (P63279 whole entry, looked up): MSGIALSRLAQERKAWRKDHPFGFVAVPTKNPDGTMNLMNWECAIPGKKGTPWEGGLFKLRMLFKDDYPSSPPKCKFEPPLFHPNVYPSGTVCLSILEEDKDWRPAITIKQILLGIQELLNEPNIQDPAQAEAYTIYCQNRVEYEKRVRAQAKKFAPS
For C=CCn1c(NC(=O)c2ccc(Br)o2)c(S(=O)(=O)c2ccccc2)c2nc3ccccc3nc21, the inhibition was 65.4% (active). NC(=O)C1CCN(C2=C(NS(=O)(=O)c3ccccc3)C(=O)c3ccccc3C2=O)CC1 gave an inhibition of 35.9%. COc1ccc(CNC(=O)c2c(C)oc3c2C(=O)c2ccccc2C3=O)cc1 was tested, and the inhibition was 49.7% (active). For CC1(OC(=O)c2cccs2)C(=O)C=C2C=C3CCCN3C=C2C1=O (stereo not drawn), the inhibition was 83.7% (active). COc1cc(C)c2c(c1C=O)Oc1c(c(C)c(O)c3c1C(O)OC3=O)OC2=O (stereo not drawn) was tested, and the inhibition was 95% (active). For COc1ccc2nc3ccccc3nc2c1N, the inhibition was 66.5% (active). For O=C(Cc1cc(=O)oc2cc(O)ccc12)NCC1CCC(C(=O)O)CC1 (stereo not drawn), the inhibition was 6%. In the case of O=C(O)c1cccc([N+](=O)[O-])c1C(=O)Nc1cccc2ccccc12, the inhibition is reported as -1.9%. Work on Cc1ccc(NC(=O)C2CCN(C(=O)c3ccco3)CC2)cc1 yielded an inhibition of 0.4%. CC(C)(C)C1CCC2(CC1)Nc1cccc3cccc(c13)N2 was tested, and the inhibition was 52.8% (active). Work on COc1ccc(O)c(C(c2c(C)[nH][nH]c2=O)c2c(C)[nH][nH]c2=O)c1 yielded an inhibition of 17.7%. Work on COc1ccccc1CCn1c(N)c(C#N)c2nc3ccccc3nc21 yielded an inhibition of 22.4%. Cc1ccc(N=C2NC(=O)/C(=C\c3ccco3)S2)cc1 was tested, and the inhibition was 44.4% (active). N#Cc1c(N)nc2c(c1-c1ccc3c(c1)OCO3)CCc1ccccc1-2 was tested, and the inhibition was -58.5%. Cc1cc[n+](-c2[nH]c(=O)sc2/C=N/N=C(\[O-])c2ccncc2)cc1 was tested, and the inhibition was -9.7%. In the case of O=C(Nc1ccccc1F)Nc1cc(S(=O)(=O)N2CCOCC2)ccc1N1CCCC1, the inhibition is reported as 13.5%. Compound CC(C)(C)c1cc(=O)n(-c2ccccc2)[nH]1 has an inhibition of 22.8%. CC(NC(=O)Nc1ccc(O)cc1)(C(F)(F)F)C(F)(F)F showed an inhibition of 1.3%. CC1CCN(CCCn2c(=S)[nH]c3ccc(N4CCOCC4)cc3c2=O)CC1 was tested, and the inhibition was -13.8%. For O=C1CC(c2ccco2)CC(O)=C1C=NCC1NCCc2ccccc21 (stereo not drawn), the inhibition was 18.6%. Compound Cc1nc2c3cc(F)ccc3n(Cc3ccc(F)cc3)c2s1 has an inhibition of 20.7%. With CCOc1ccc(C2Nc3cccc4cccc(c34)N2)cc1OC the inhibition was 73.4% (active). In the case of O=[N+]([O-])c1ccc(Cl)c(C2Nc3cccc4cccc(c34)N2)c1, the inhibition is reported as 30.6%. For CCn1c(NC(=O)c2ccccc2)nc2ccccc21, the inhibition was 73% (active). In the case of O=S(=O)(c1ccc2nc(-c3ccco3)c(-c3ccco3)nc2c1)N1CCOCC1, the inhibition is reported as 52% (active). For COc1ccc(-c2csc(CCN3N=C(C)CC3=O)n2)cc1, the inhibition was 53.9% (active). NC(=O)C1CCN(C2=C(NS(=O)(=O)c3ccc(Cl)cc3)C(=O)c3ccccc3C2=O)CC1 was tested, and the inhibition was 87.2% (active). For NC1=NC(c2ccc(Cl)cc2)N(c2ccc(S(N)(=O)=O)cc2)C(N)=N1 (stereo not drawn), the inhibition was 25.2%. COCCCn1c(C(=O)N2CC(C)OC(C)C2)cc2c(=O)n3ccccc3nc21 (stereo not drawn) gave an inhibition of -18.6%. For Oc1ccc(NCc2ccccc2OCc2ccccc2F)cc1, the inhibition was 88.9% (active). For O=C(NC(=S)Nc1cccc2c(O)cccc12)c1ccco1, the inhibition was 41.6%. For O=C1CC(N2CCOCC2)=NN1c1ccc([N+](=O)[O-])cc1, the inhibition was 51.4% (active). Compound CCOC(=O)C(CCCCOc1ccc([N+](=O)[O-])cc1)C(=O)OCC has an inhibition of -21.9%. In the case of Cc1ccccc1N=Cc1cc2c(cc1[N+](=O)[O-])OCO2, the inhibition is reported as 43.9% (active). In the case of COc1cccc(Cn2cccc(NC(=O)Nc3ccccc3C)c2=O)c1, the inhibition is reported as 31.1%. With CCOc1ccccc1CNc1ccc(O)cc1 the inhibition was 45.3% (active). Cc1cc(C)cc(NC(=S)Nc2cccc3cnccc23)c1 showed an inhibition of 31.7%. Compound Cc1ccc(C(=O)N[C@H](C(=O)Nc2cc(Cl)cc(Cl)c2)C(C)C)cc1 has an inhibition of -24.1%. Work on O=C(Nc1ccccc1-c1nc2ccccc2s1)c1cccnc1Cl yielded an inhibition of 18.7%. Work on CCOC(=O)c1sc(NC(=O)c2cccc(S(=O)(=O)N3CCc4ccccc43)c2)c(C#N)c1C yielded an inhibition of 33.4%. In the case of COc1ccc(/C=N/N=C2/CC(C)(C)Cc3n[nH]c(=O)cc32)cc1, the inhibition is reported as 26.2%. Work on CN(C)CCCn1c(N)c(C#N)c2nc3ccccc3nc21 yielded an inhibition of 38.6%. O=C(/C=C/c1ccco1)Nc1cccc2cccnc12 was tested, and the inhibition was 6.6%. For O=C(c1cccc2cccc(O)c12)N1CCCCC1, the inhibition was 14.8%. O=C(NCc1ccccc1)Nc1cccn(Cc2ccccc2)c1=O was tested, and the inhibition was 3.6%. COc1ccc2oc(=O)c(C(=O)NCc3ccco3)cc2c1 gave an inhibition of -14.1%. Cc1ccccc1-c1nc2cc(N)ccc2o1 gave an inhibition of 21.4%. With Cc1ccc(C2C(C#N)=C(N)N(c3cccnc3)C3=C2C(=O)CCC3)s1 (stereo not drawn) the inhibition was 16.8%. For O=C(NC1(O)C(=O)c2ccccc2C1=O)c1c(Cl)cccc1Cl, the inhibition was 101% (active). For Cc1ccc(C)c(NC(=S)Nc2cccc3cnccc23)c1, the inhibition was 16.2%. S=c1[nH]nc(-c2cccnc2)n1/N=C/C=C/c1ccco1 showed an inhibition of 15.4%. C[n+]1cccc2ccc3c(c21)OC(N)=C(C#N)C3c1ccccc1 (stereo not drawn) gave an inhibition of -6.6%. CC(C)CC(=O)Nc1ccc2oc(-c3cccnc3)nc2c1 gave an inhibition of 16.9%. Compound O=C1S/C(=C\C=C\c2ccco2)C(=O)N1c1ccc(O)cc1 has an inhibition of 40.4%. CC(=O)c1ccc2c(c1)C1C=CCC1C(C(=O)O)N2 (stereo not drawn) was tested, and the inhibition was 101% (active). For Nc1c(N2CCOCC2)cc(Cl)c2nonc12, the inhibition was -2.8%. O=C(Nc1cccnc1)c1cc2cc(Br)ccc2oc1=O gave an inhibition of 34.9%. Compound O=[N+]([O-])c1cc2c(cc1CN1CCN(CCOCCO)CC1)OCO2 has an inhibition of 12.3%. In the case of Fc1cccc(-n2c(-c3cccs3)nc3nc4ccccc4nc32)c1, the inhibition is reported as 8.7%. In the case of O=C(O)CCCN1C(=O)/C(=C/c2cn(-c3ccccc3)nc2-c2cccs2)SC1=S, the inhibition is reported as 76% (active). COC(=O)/C(=C\Nc1ccc(Cl)cc1Cl)NC(=O)c1ccc(OC)cc1 was tested, and the inhibition was 22.8%. Compound C/C(=C\C(=O)c1ccccc1)Nc1ccc(O)cc1 has an inhibition of 18.7%. CN(C)/C=C1/Oc2c(ccc3ccccc23)C1=O was tested, and the inhibition was -1.2%. Compound N#CC1=C(N)Oc2n[nH]c(-c3cccs3)c2C1c1ccoc1 (stereo not drawn) has an inhibition of 24.4%. With O=C1C=C(O)CC(c2ccco2)C1 (stereo not drawn) the inhibition was 47.7% (active). Cc1n[nH]c(=S)n(NC(=O)/C=C/C(=O)Nn2c(=S)[nH]nc(C)c2=O)c1=O was tested, and the inhibition was 101% (active). O=[N+]([O-])c1cccc2cn[nH]c12 gave an inhibition of -0.5%. Nc1ccc(N2CCN(CCCCN3C(=O)C4CCCN4C3=O)CC2)cc1 (stereo not drawn) was tested, and the inhibition was 29.6%. CN(NC(=O)c1ccc(Cl)cc1)c1ncc(C(F)(F)F)cc1Cl showed an inhibition of 2.5%. Work on S=c1[nH]nc(-c2ccncc2)n1/N=C/c1ccccc1Cl yielded an inhibition of 20.2%. Work on CCOC(=O)N1CCC(c2cc(=O)n(-c3ccccc3)[nH]2)CC1 yielded an inhibition of 16.1%. Compound NC(N)=NS(=O)(=O)c1ccc(NC(=S)NC(=O)/C=C/c2ccco2)cc1 has an inhibition of 34.2%. With Cc1nn2c3c(cnc2c1-c1ccc(Cl)cc1)C(=O)CC(c1ccco1)C3 (stereo not drawn) the inhibition was 9.7%. Oc1ccc(N=Cc2ccc(OCc3ccccc3)cc2)cc1 gave an inhibition of 25.2%. Compound Cc1ccc(NC2=CC(=O)CC(c3ccco3)C2)c(N)c1 (stereo not drawn) has an inhibition of 20.2%. O=C1Nc2ccc(C(F)(F)F)cc2N2CCCC12 (stereo not drawn) was tested, and the inhibition was 46.5% (active). Cc1ccc(NC(=S)Nc2ccc3cn[nH]c3c2)cc1 was tested, and the inhibition was 30.2%. COCCn1c(N)c(C#N)c2nc3ccccc3nc21 was tested, and the inhibition was 29.5%. For O=C(NC1(O)C(=O)c2ccccc2C1=O)c1ccccc1, the inhibition was 101% (active). Work on Nc1ccc2oc(-c3cccs3)nc2c1 yielded an inhibition of -13.9%. O=C1c2nc3cc(-c4ccco4)[nH]n3c(=O)c2CN1C1CCCCC1 was tested, and the inhibition was 6.6%. In the case of O=C(N/N=C/c1ccc(O)c2ncccc12)c1cccc(Br)c1, the inhibition is reported as 65.3% (active). In the case of Cc1nn2cc(-c3ccccc3)nc2[nH]c1=O, the inhibition is reported as 9.6%. With Oc1ccc2ccccc2c1C=NCc1cn2ccsc2n1 the inhibition was 42.5% (active). With COc1cc2c(C#N)c(N3CCN(c4ccccc4OC)CC3)nc(N)c2c(N)n1 the inhibition was 19.7%. With Oc1ccc(N=Cc2ccc(-c3cccs3)s2)cc1 the inhibition was 52.6% (active). COCCn1c(-c2cccs2)csc1=Nc1cccnc1 was tested, and the inhibition was 12.7%. In the case of Cc1ccc(C)c(-c2nc3ccc(N)cc3[nH]2)c1, the inhibition is reported as 8.5%. O=c1c(-c2ccccc2)coc2c(CN3CCCC3)c(O)ccc12 was tested, and the inhibition was -8%. Compound Cc1cccc2nc(-c3ccco3)c(Nc3ccc4c(c3)OCO4)n12 has an inhibition of 19.8%. For Cc1cc(C)c(S(=O)(=O)Nc2cc(SCC(=O)O)c(O)c3ccccc23)cc1C, the inhibition was 43.1% (active). Work on O=c1[nH]nc(CNc2ccc(O)cc2)c2ccccc12 yielded an inhibition of 9.6%. In the case of CCC(NC(=O)Cc1c(C)c2c(cc(C)c3c(C)c(C)oc32)oc1=O)C(=O)O (stereo not drawn), the inhibition is reported as 26.9%. With O=c1c2ccccc2nc(/C=C/c2cccnc2)n1Cc1ccccc1 the inhibition was 98.2% (active). Work on CN(C)CCNS(=O)(=O)c1ccc2c3c(cccc13)C(=O)N2 yielded an inhibition of 15.4%. COc1ccc2oc(=O)c(C(=O)NCC3CCCO3)cc2c1 (stereo not drawn) showed an inhibition of -13.9%. For O=C(NCCc1ccccc1)c1ccc2nc(-c3ccco3)c(-c3ccco3)nc2c1, the inhibition was 70.9% (active). COc1ccc(CCN2Cc3c(cccc3[N+](=O)[O-])C2=O)cc1OC gave an inhibition of -5.8%.
